Common to all, as to assay: yeast three-hybrid, YBZ-1, SC-Leu-His + 0.5 mM 3-AT, 4 days
Details in all cases: tags: N-Gal4 AD-HA kept; label: inside an RPR1-promoter hybrid RNA with tandem MS2 sites; ssRNA

Test [1] has as its target PUM1 PUF domain R7-RSN (Homo sapiens, UniProt Q14671 828-1176, S1079R;N1080S;E1083N). In short, it runs like this:
(§1)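 Repeat regions from input (SC-Leu) and selection (SC-Leu-His + 0.5 mM 3-AT) plates were PCR-amplified and Illumina-sequenced after four days of growth. The cells were strain YBZ-1 with a LexA–MS2 coat fusion and a HIS3 reporter, co-expressing Pumilio-1 PUF domain libraries and matching RNA elements from a centromeric plasmid. The interaction score is the log change in variant frequency from input to selection, taken in log2 with a pseudocount of 1 for absent variants.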

Test [2] concerns the target PUM1 PUF domain R1-GCR (Homo sapiens, UniProt Q14671 828-1176, S863G;R864C;Q867R). In a few lines: as §1
Test [3] concerns the target PUM1 PUF domain R1-KGS (Homo sapiens, UniProt Q14671 828-1176, S863K;R864G;Q867S). In short, it runs like this:
as §1

In test [4] the target is PUM1 PUF domain R5-FKR (Homo sapiens, UniProt Q14671 828-1176, C1007F;R1008K;Q1011R). In a few lines:
as §1

Test [5] concerns the target PUM1 PUF domain R5-GGR (Homo sapiens, UniProt Q14671 828-1176, C1007G;R1008G;Q1011R). In short, it runs like this:
as §1

The target in test [6] is PUM1 PUF domain R5-RHF (Homo sapiens, UniProt Q14671 828-1176, C1007R;R1008H;Q1011F). In short, it runs like this:
as §1

Test [7] concerns the target PUM1 PUF domain R1-TMR (Homo sapiens, UniProt Q14671 828-1176, S863T;R864M;Q867R). In short, it runs like this:
as §1

Test [8] addresses PUM1 PUF domain R4-DYG (Homo sapiens, UniProt Q14671 828-1176, N971D;H972Y;Q975G). In a few lines:
as §1

Test [9] addresses PUM1 PUF domain R4-ACG (Homo sapiens, UniProt Q14671 828-1176, N971A;H972C;Q975G). In short, it runs like this:
as §1

In test [10] the target is PUM1 PUF domain R4-PFN (Homo sapiens, UniProt Q14671 828-1176, N971P;H972F;Q975N). In short, it runs like this: as §1
Sequence of PUM1 PUF domain R4-PFN (Q14671 828-1176 N971P/H972F/Q975N): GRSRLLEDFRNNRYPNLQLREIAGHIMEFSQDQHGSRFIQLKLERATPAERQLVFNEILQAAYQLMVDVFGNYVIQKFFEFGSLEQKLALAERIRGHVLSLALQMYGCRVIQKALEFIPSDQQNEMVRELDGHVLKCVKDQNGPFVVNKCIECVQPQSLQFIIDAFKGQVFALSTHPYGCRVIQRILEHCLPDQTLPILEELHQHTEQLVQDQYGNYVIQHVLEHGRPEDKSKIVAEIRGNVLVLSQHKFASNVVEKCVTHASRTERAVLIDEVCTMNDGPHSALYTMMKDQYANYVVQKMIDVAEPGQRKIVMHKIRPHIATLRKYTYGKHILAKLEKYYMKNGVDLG
Test [11] has as its target PUM1 PUF domain R4-GRA (Homo sapiens, UniProt Q14671 828-1176, N971G;H972R;Q975A). In a few lines:
as §1

Test [12] addresses T1, PUM1 PUF domain R6-VYG (Homo sapiens, UniProt Q14671 828-1176, N1043V;Q1047G).
T1 sequence: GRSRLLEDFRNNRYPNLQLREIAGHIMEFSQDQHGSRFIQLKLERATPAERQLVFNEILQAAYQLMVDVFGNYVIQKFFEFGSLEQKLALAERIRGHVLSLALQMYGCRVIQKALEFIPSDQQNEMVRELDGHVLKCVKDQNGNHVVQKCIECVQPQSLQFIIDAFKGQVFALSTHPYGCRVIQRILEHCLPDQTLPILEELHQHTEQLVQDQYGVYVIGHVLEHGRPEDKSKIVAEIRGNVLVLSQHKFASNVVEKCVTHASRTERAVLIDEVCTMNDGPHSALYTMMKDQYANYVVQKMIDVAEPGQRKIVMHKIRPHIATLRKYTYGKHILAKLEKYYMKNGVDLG
In a few lines:
as §1

The target of test [13] is PUM1 PUF domain R8-RFT (Homo sapiens, UniProt Q14671 828-1176, N1122R;Y1123F;Q1126T). In a few lines:
as §1

Test [14] addresses PUM1 PUF domain R8-HWG (Homo sapiens, UniProt Q14671 828-1176, N1122H;Y1123W;Q1126G). In short, it runs like this: as §1
Test [15] addresses PUM1 PUF domain R3-SME (Homo sapiens, UniProt Q14671 828-1176, C935S;R936M;Q939E). In short, it runs like this:
as §1

The target in test [16] is PUM1 PUF domain R8-RHI (Homo sapiens, UniProt Q14671 828-1176, N1122R;Y1123H;Q1126I). In short, it runs like this: as §1
Test [17] deals with PUM1 PUF domain R8-YHR (Homo sapiens, UniProt Q14671 828-1176, N1122Y;Y1123H;Q1126R). In short, it runs like this: as §1
Sequence of PUM1 PUF domain R8-YHR (Q14671 828-1176 N1122Y/Y1123H/Q1126R): as the sequence (Q14671 828-1176 N971P/H972F/Q975N) above, with P144N, F145H, N148Q, N295Y, Y296H, Q299R counted along it
The target in test [18] is PUM1 PUF domain R5-RGP (Homo sapiens, UniProt Q14671 828-1176, C1007R;R1008G;Q1011P). In short, it runs like this:
as §1

The target of test [19] is PUM1 PUF domain R5-KND (Homo sapiens, UniProt Q14671 828-1176, C1007K;R1008N;Q1011D). In a few lines:
as §1

In test [20] the target is PUM1 PUF domain R2-RVE (Homo sapiens, UniProt Q14671 828-1176, N899R;Y900V;Q903E). In short, it runs like this: as §1
Sequence of PUM1 PUF domain R2-RVE (Q14671 828-1176 N899R/Y900V/Q903E): as the sequence (Q14671 828-1176 N971P/H972F/Q975N) above, with N72R, Y73V, Q76E, P144N, F145H, N148Q counted along it

These results are taken from publication PMC8384837, “Expanding the binding specificity for RNA recognition by a PUF domain”.

Sequence of PUM1 PUF domain R4-GRA (Q14671 828-1176 N971G/H972R/Q975A): as the sequence (Q14671 828-1176 N971P/H972F/Q975N) above, with P144G, F145R, N148A counted along it
Sequence of PUM1 PUF domain R4-ACG (Q14671 828-1176 N971A/H972C/Q975G): as the sequence (Q14671 828-1176 N971P/H972F/Q975N) above, with P144A, F145C, N148G counted along it
Sequence of PUM1 PUF domain R5-RHF (Q14671 828-1176 C1007R/R1008H/Q1011F): as the sequence (Q14671 828-1176 N971P/H972F/Q975N) above, with P144N, F145H, N148Q, C180R, R181H, Q184F counted along it
Sequence of PUM1 PUF domain R1-KGS (Q14671 828-1176 S863K/R864G/Q867S): as the sequence (Q14671 828-1176 N971P/H972F/Q975N) above, with S36K, R37G, Q40S, P144N, F145H, N148Q counted along it
Sequence of PUM1 PUF domain R8-HWG (Q14671 828-1176 N1122H/Y1123W/Q1126G): as the sequence (Q14671 828-1176 N971P/H972F/Q975N) above, with P144N, F145H, N148Q, N295H, Y296W, Q299G counted along it
Sequence of PUM1 PUF domain R5-GGR (Q14671 828-1176 C1007G/R1008G/Q1011R): as the sequence (Q14671 828-1176 N971P/H972F/Q975N) above, with P144N, F145H, N148Q, C180G, R181G, Q184R counted along it
Sequence of PUM1 PUF domain R8-RFT (Q14671 828-1176 N1122R/Y1123F/Q1126T): as the sequence (Q14671 828-1176 N971P/H972F/Q975N) above, with P144N, F145H, N148Q, N295R, Y296F, Q299T counted along it

Consider “GGCUAGAACUAGUGGAUCCCCCGGCGCCCGGCGGCUCGAGCCCGGGUAAGUCUAAAUAGUCUGCAUGCCGCCGGGCGCCAUGCCUGCAGGUCGACUCUAGAAAACAUG”, for which, in test [1], the binding signal was 1.34 log2 enrichment (interaction score).
Consider “GGCUAGAACUAGUGGAUCCCCCGGCGCCCGGCGGCUCGAGCCCGGGUAAGUGUAAAUUGUCUGCAUGCCGCCGGGCGCCAUGCCUGCAGGUCGACUCUAGAAAACAUG”, for which the binding signal in test [2] is 1.58 log2 enrichment (interaction score); in [3], 4.48 log2 enrichment (interaction score).
Take “GGCUAGAACUAGUGGAUCCCCCGGCGCCCGGCGGCUCGAGCCCGGGUAAGUGUUAAUAGUCUGCAUGCCGCCGGGCGCCAUGCCUGCAGGUCGACUCUAGAAAACAUG”: the figures for the binding signal in test [4], in test [5] and in test [6] were 2.17 log2 enrichment (interaction score), 1.88 log2 enrichment (interaction score) and 3.71 log2 enrichment (interaction score), respectively.
For the sequence “GGCUAGAACUAGUGGAUCCCCCGGCGCCCGGCGGCUCGAGCCCGGGUAAGUGUAAAUCGUCUGCAUGCCGCCGGGCGCCAUGCCUGCAGGUCGACUCUAGAAAACAUG”, the binding signal in test [7] was 2.55 log2 enrichment (interaction score); in test [2], 2.53 log2 enrichment (interaction score); in test [3], 5.23 log2 enrichment (interaction score).
Consider “GGCUAGAACUAGUGGAUCCCCCGGCGCCCGGCGGCUCGAGCCCGGGUAAGUGUAUAUAGUCUGCAUGCCGCCGGGCGCCAUGCCUGCAGGUCGACUCUAGAAAACAUG”, for which the binding signal in test [8] is 6.59 log2 enrichment (interaction score); in [9], 0.66 log2 enrichment (interaction score); in test [10], 6.39 log2 enrichment (interaction score); in [11], 2.46 log2 enrichment (interaction score).
Consider “GGCUAGAACUAGUGGAUCCCCCGGCGCCCGGCGGCUCGAGCCCGGGUAAGUGAAAAUAGUCUGCAUGCCGCCGGGCGCCAUGCCUGCAGGUCGACUCUAGAAAACAUG”, for which, in test [12], the binding signal was 5.61 log2 enrichment (interaction score).
Regarding “GGCUAGAACUAGUGGAUCCCCCGGCGCCCGGCGGCUCGAGCCCGGGUAAGUGUAAAUAGUCUGCAUGCCGCCGGGCGCCAUGCCUGCAGGUCGACUCUAGAAAACAUG”, the binding signal in [12] was 1.61 log2 enrichment (interaction score); in test [8], 6.38 log2 enrichment (interaction score); in test [9], 3.13 log2 enrichment (interaction score); in [13], 4.66 log2 enrichment (interaction score); in [14], 4.47 log2 enrichment (interaction score); in test [11] it was 4.39 log2 enrichment (interaction score).
Regarding “GGCUAGAACUAGUGGAUCCCCCGGCGCCCGGCGGCUCGAGCCCGGGUAAGUGUAAGUAGUCUGCAUGCCGCCGGGCGCCAUGCCUGCAGGUCGACUCUAGAAAACAUG”, the binding signal in [15] is 3.43 log2 enrichment (interaction score).
Turning to “GGCUAGAACUAGUGGAUCCCCCGGCGCCCGGCGGCUCGAGCCCGGGUAAGUGUACAUAGUCUGCAUGCCGCCGGGCGCCAUGCCUGCAGGUCGACUCUAGAAAACAUG”, the binding signal was 5.37 log2 enrichment (interaction score) in test [8], 1.1 log2 enrichment (interaction score) in [9] and 1.92 log2 enrichment (interaction score) in [11].
As to “GGCUAGAACUAGUGGAUCCCCCGGCGCCCGGCGGCUCGAGCCCGGGUAAGUUUAAAUAGUCUGCAUGCCGCCGGGCGCCAUGCCUGCAGGUCGACUCUAGAAAACAUG”, the binding signal in test [1] is 3.1 log2 enrichment (interaction score).
For “GGCUAGAACUAGUGGAUCCCCCGGCGCCCGGCGGCUCGAGCCCGGGUAAGCGUAAAUAGUCUGCAUGCCGCCGGGCGCCAUGCCUGCAGGUCGACUCUAGAAAACAUG”, the binding signal in test [16] is 5.37 log2 enrichment (interaction score); in test [13] it was 5.64 log2 enrichment (interaction score); in test [14], 4.11 log2 enrichment (interaction score); in [17], 3.34 log2 enrichment (interaction score).
As to “GGCUAGAACUAGUGGAUCCCCCGGCGCCCGGCGGCUCGAGCCCGGGUAAGUGUCAAUAGUCUGCAUGCCGCCGGGCGCCAUGCCUGCAGGUCGACUCUAGAAAACAUG”, the binding signal in test [18] was 2.99 log2 enrichment (interaction score); in [4] it was 3.62 log2 enrichment (interaction score); in test [19], 3.62 log2 enrichment (interaction score); in [5], 4.92 log2 enrichment (interaction score); in [6], 2.99 log2 enrichment (interaction score).
Regarding “GGCUAGAACUAGUGGAUCCCCCGGCGCCCGGCGGCUCGAGCCCGGGUAAGUGUAAAGAGUCUGCAUGCCGCCGGGCGCCAUGCCUGCAGGUCGACUCUAGAAAACAUG”, the binding signal in [20] is 2.9 log2 enrichment (interaction score).
